Screens as filed in PubChem BioAssay.
RORgamma inh = blocks mouse ROR gamma transcriptional activity; P51450; Drosophila S2 Gal4-RORgamma UAS-luciferase reporter, 20 h; Potency, µM (titrated, usually from 53.6 µM), without a hit: at the highest dose activity change, negative = inhibition, most hits filed as inhibitors; AID 2551; 310,000 compounds, 5.4% hits; further: potency means the concentration at half of the fitted maximal effect; on the % scale 0 is the no-effect control and ±100 the full control effect; nearly all actives have a fitted effect of over 60% in size
Target sequence (P51450 whole entry, looked up, the tested form may be a part): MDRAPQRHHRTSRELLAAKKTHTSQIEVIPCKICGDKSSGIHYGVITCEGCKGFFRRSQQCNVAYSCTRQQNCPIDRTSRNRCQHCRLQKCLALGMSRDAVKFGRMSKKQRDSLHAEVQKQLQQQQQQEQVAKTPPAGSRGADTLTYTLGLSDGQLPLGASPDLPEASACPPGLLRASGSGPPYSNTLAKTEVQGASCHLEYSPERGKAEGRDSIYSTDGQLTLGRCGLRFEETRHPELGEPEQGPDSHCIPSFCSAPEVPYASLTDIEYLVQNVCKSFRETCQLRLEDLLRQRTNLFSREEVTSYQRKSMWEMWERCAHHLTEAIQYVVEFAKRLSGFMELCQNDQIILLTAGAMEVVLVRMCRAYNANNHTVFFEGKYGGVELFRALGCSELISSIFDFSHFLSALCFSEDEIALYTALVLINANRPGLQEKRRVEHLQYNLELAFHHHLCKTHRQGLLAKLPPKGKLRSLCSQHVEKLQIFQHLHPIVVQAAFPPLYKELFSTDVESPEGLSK
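A Gal4/UAS one-hybrid system in insect cells: metallothionein-promoter Gal4–ROR gamma fusion plus Photinus luciferase reporter. Copper sulfate 700 uM final, 20 hr ambient incubation, luminescent detection after 10 min with reagent.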
CtBP-E1A inh = inhibitors of CtBP/E1A interaction; AlphaScreen GST-E1A/His-CtBP binding, 1536-well; stronger effect = lower value; AID 651724; activity change, % (no concentration beside the values); 340,000 compounds, 0.49% hits; in the data active means activity change below about -65%; inconclusive means mostly about -30% to -63%; further: on the % scale 0 is the no-effect control and ±100 the full control effect
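Steps: dispense buffer (Tris pH 8.0, NaCl 300 mM, TCEP 1 mM, BSA, Tween 20); add 5X protein mix (GST-E1A, His-CtBP, 125 nM each); pin 23 nL compound; 2 h at 37 °C, dark; add 5X beads (50 ug/mL); 1 h; read.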
p53 reactivation = re-activators of mutant p53 | AID 504706 | Potency, µM (top dose mostly 92.2 µM), without a hit: top-dose activity change, positive = activation, usual class: activators | H1299 p53-A138V BP100-luciferase reporter, luminescence, 24 h | 320,000 compounds, 0.063% hits; further: potency means the concentration at half of the fitted maximal effect; % of control where 0% means no effect; nearly all actives have a fitted effect of over 45% in size
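p53-null H1299 cells stably carrying temperature-sensitive p53-A138V and a BP100-luciferase reporter were pinned with compounds (4-point, 1:5 series) and held 24 hrs at 37 deg C. Luminescence was read 10 min after detection reagent.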
VP16 counter = inhibits Gal4-VP16 luciferase reporter, ROR gamma counter-screen; Drosophila S2 Gal4-VP16 UAS-luciferase, luminescence, 20 h; Potency, µM (highest dose often 53.6 µM), inactives show at the top dose activity, negative = inhibition, usual class: inhibitors; 310,000 compounds, 3.5% hits; AID 2546;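 further: Gal4-VP16 expression switched on by copper sulfate through the metallothionein promoter; potency means the concentration at half of the fitted maximal effect; on the % scale 0 is the no-effect control and ±100 the full control effect; nearly all actives have a fitted effect of over 50% in size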
Six1-Eya2 inh = inhibitors of human Six1/Eya2 interaction | Q15475+O00167 | AlphaScreen GST-Six1/His-Eya2 binding, biochemical; stronger effect = lower value | activity change, % (concentration not given with the values) | 360,000 compounds, 0.56% hits; in the data active means activity change below about -65%; inconclusive means mostly about -30% to -63%; further: on the % scale 0 is the no-effect control and ±100 the full control effect
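Homogeneous AlphaScreen proximity assay pairing GST-Six1 with His-tagged Eya2 (added as 5X mix: 250 nM and 500 nM) in 50 mM Tris pH 8.0, 300 mM NaCl, 1 mM TCEP. Glutathione donor and nickel acceptor beads; 1 h, 37 °C, dark.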
An asterisk follows results filed as active; u = inconclusive; x = no result shown; [ ] = dose if it differs, or a comment. The list is not random: actives were taken first. Their share in the collection is about 5.4%. Unless noted, the call rests on the fitted dose curve; in most records, active means well fitted curve in the direction sought with a large enough effect; inconclusive means small, poorly fitted or top-dose-only effect, or another doubt; inactive means no such curve, though single readings can be large; an effect the other way counts as inactive or inconclusive.

SMILES	RORgamma inh	CtBP-E1A inh	p53 reactivation	VP16 counter	Six1-Eya2 inh
CCOC(=O)Cc1csc(NC(=S)NC(=O)c2ccccc2C)n1	11.2µM*	5.1	0.3%	-27.7%	-2.3
COc1cc(C(=O)NC(=S)N(CCC#N)Cc2cccnc2)cc(OC)c1OC	x	2.7	3.6%	x	-3.7
C=CCc1cccc(/C=N/n2cnnc2)c1O	7.08µM*	-13.2	4.0%	-11.6%[0.365 µM]	2.9
O=C(CN(C(=O)c1csnn1)c1ccc2c(c1)OCCO2)NCc1ccccc1	0.3%	0.5	10.4%	6.0%	3.4
CC(c1ccc(F)cc1)n1c(Cn2ncc3ccccc3c2=O)n[nH]c1=S (configuration not stated)	-42.2%	10.5	-2.0%	23.5%	4.2
CCN1C(=O)/C(=C2\SC(=S)N(c3c(C)n(C)n(-c4ccccc4)c3=O)C2=O)c2ccccc21	-35.0%	-1.0	5.7%	-10.1%[0.365 µM]	5.9
Cc1cc(C)nc(-n2nc(C)cc2NC(=O)CN2CCC(C)CC2)n1	u	18.6	2.4%	u	-10.0
OCCCNCc1ccc(N(c2ccccc2)c2ccccc2)cc1	-36.8%	-5.9	6.0%	-11.9%	9.2
Cc1cc(C(=O)c2ccc(Cl)cc2)c(NC(=O)CCl)s1	10µM*	-4.4	-21.2%	u	1.7
Fc1ccc(-c2n[nH]c(=S)n2-c2ccc3c(c2)OCCO3)cc1	12.6µM*	x	-0.3%	-25.4%	-5.0
Cc1c(Br)c(-c2n[nH]c(=S)n2Cc2ccco2)nn1C	22.4µM*	-3.1	-9.1%	-2.8%	0.7
Cc1nc(NC(=O)c2ccc(Cl)cc2)nc2cc3c(cc12)OCO3	5.6%	5.6	-0.8%	-11.5%	11.6
O=[N+]([O-])c1cc(Cl)cc(/C=N/NC(=S)Nc2ccc(S(=O)(=O)N3CCOCC3)cc2)c1O	-27.8%	-98.1*	1.2%	0.7%	-90.6*
Cc1cccc(OCC(=O)O/N=C(\N)c2ccccn2)c1	26.4%	-0.6	20.8%	4.5%	2.1
CCCCC(=O)NC(=S)Nc1ccc(S(=O)(=O)N2CCCC2)cc1	12.6µM*	1.3	-6.6%	-19.7%	-1.3
CC(C)(C)c1cc(C(=O)NN)n(Cc2ccc(F)cc2)n1	11.2µM*	x	1.3%	-11.1%	1.7
CCOC(=O)C1(Cc2ccc(Cl)cc2)CCN(Cc2nccn2CC)CC1	3.16µM*	-15.3	-4.3%	12.6µM*	-4.7
CCn1cc(-c2cc(C(=O)O)c3ccccc3n2)cn1	5.62µM*	0.6	-1.3%	u	-1.3
O=C(Nc1ccccc1N1CCCC1)c1ccc([N+](=O)[O-])o1	2µM*	-20.8	-33.7%	u	-10.3
COc1cc(C2SCC(=O)N2CCN2CCCCC2)ccc1O (configuration not stated)	1.3%	2.9	-3.4%	-9.1%	6.8
CCNC(=S)NNC(=O)c1cccnc1	-1.9%	5.9	-2.0%	-5.0%	4.0
O=C(c1cc(-c2ccccc2)n[nH]1)N1CCc2c([nH]c3ccccc23)C1c1ccccn1 (configuration not stated)	u	-11.0	-3.9%	-6.9%	-18.4
O=C(CCC(=O)N1CCOCC1)NCCc1ccc(Cl)cc1Cl	6.31µM*	12.4	-3.9%	-11.7%	0.5
S=C(NN=Cc1ccccn1)N(Cc1ccccn1)Cc1ccccn1	x	-94.1*	x	x	-90.9*
CCOc1ccc(C(=O)Nc2cc(C)on2)cc1	u	5.6	22.0%	u	4.6
SMILES	RORgamma inh	CtBP-E1A inh	p53 reactivation	VP16 counter	Six1-Eya2 inh
CCNc1ncc2nc(-c3ccc(F)cc3)c(=O)n(-c3ccccc3)c2n1	-18.0%	x	x	u	x
O=S(=O)(c1ccc(Cl)cc1)N1CCN(CCc2ccncc2)CC1	7.1%	0.6	2.8%	-0.1%	-6.9
C[C@H](NCc1ccccc1)c1ccccc1	1.8%	x	x	2.8%	x
C/C(CCN1CCCc2nc(C)c(C)cc21)=N\OC[C@@H](O)COCc1ccco1	10.9%[10 µM]	x	x	4.4%[10 µM]	x
c1ccc2nc(NN=C3CCCCC3)ccc2c1	x	-4.2	x	x	-4.4
COc1c(C(=O)NC(=S)Nc2nnn(C)n2)cc2ccccc2c1Br	2.51µM*	-3.2	-9.1%	3.98µM*	19.8
